For part of these data: Entries with a potency or affinity are not part of this list. Active and inactive are the calls of the source.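 How the source made its calls, unless noted: active means calcium signal ratio cut to more than 3 SD under the fully stimulated control mean yet still positive, in both repeats and the primary screen; inactive means the rest.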
Tests used:
[1] = system: TRPC4 beta (transient receptor potential cation channel C4), mouse; assay: TRPC4 cation channel opening, retest – cell-based, Fluo4 calcium, HEK293 TRPC4beta/mu-opioid, duplicates, 10 µM, confirmation (AID 2426;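 active means fluorescence ratio normalized to control raised more than 50% in primary screen plus both repeat runs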); conditions: Fluo4 calcium fluorescence, at 10 µM; stronger effect = higher value
[2] = system: transient receptor potential cation channel C4 beta (TRPC4), mouse; assay: TRPC4 cation channel opening, second retest – cell-based, second round, Fluo4, HEK293 TRPC4beta/mu-opioid, 1 µM, confirmation (AID 2461;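 active means primary screen active and over 50% activation in each of two duplicate runs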); conditions: Fluo4 calcium fluorescence, at 1 µM; stronger effect = higher value
[3] = system: TRPC4 (transient receptor potential cation channel C4 beta), mouse; assay: potentiation of DAMGO EC20 TRPC4 response – cell-based, second round, Fluo-4, HEK293 TRPC4beta/mu-opioid, 1 µM, confirmation (AID 2554;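 active means primary screen hit whose fluorescence ratio, in both repeats, exceeds the weak agonist control mean by 3 SD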); conditions: DAMGO EC20, Fluo-4 calcium flux, at 1 µM; stronger effect = higher value
[4] = system: TRPC4 beta (transient receptor potential cation channel C4), mouse; assay: potentiation of DAMGO EC20 TRPC4 response – cell-based, Fluo-4, HEK293 TRPC4beta/mu-opioid, confirmation (AID 2555;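 active means primary screen hit whose calcium fluorescence ratio, in both repeats, exceeds the weak agonist control mean by 3 SD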); conditions: DAMGO EC20, Fluo-4 calcium flux, at 10 µM; stronger effect = higher value
[5] = target: Short transient receptor potential channel 4 (Mus musculus) (UniProt Q9QUQ5); assay: blockers of DAMGO-evoked TRPC4 calcium flux – cell-based, Fluo4, HEK293 TRPC4beta/mu-opioid, confirmation (AID 2636;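 active means calcium signal cut by more than 3 SD below the full-agonist control yet still positive, in both repeats and the earlier primary screen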); conditions: at 10 µM; stronger effect = higher value
[6] = target: Short transient receptor potential channel 4 (Mus musculus) (UniProt Q9QUQ5); assay: blockers of DAMGO-evoked TRPC4 calcium flux – cell-based, second round, Fluo4, HEK293 TRPC4beta/mu-opioid, 1 µM, confirmation (AID 2637); conditions: at 1 µM; stronger effect = higher value
[7] = target: Short transient receptor potential channel 4 (Mus musculus) (UniProt Q9QUQ5); assay: calcium entry via TRPC4 opening agents – cell-based, HEK293 TRPC4/mu-opioid, Fluo-4 calcium, dose response (AID 434937;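 active means primary screen activator hit with a dose response curve and TRPC4 channel activation at any tested dose; inactive means no activation, no dose response, or not a primary hit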)
[8] = target: Short transient receptor potential channel 4 (Mus musculus) (UniProt Q9QUQ5); assay: potentiation of DAMGO-evoked TRPC4 calcium signal – cell-based, HEK293 TRPC4/mu-opioid, Fluo-4 calcium, EC20 DAMGO, dose response (AID 434941;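 active means earlier screen potentiator hit that boosts the TRPC4 ion channel at some dose, with a dose response; inactive means no potentiation, no dose response, or not a prior hit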;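 further: calcium entry triggered by an EC20 dose of DAMGO at the co-expressed mu-opioid receptor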)
[9] = target: Short transient receptor potential channel 4 (Mus musculus) (UniProt Q9QUQ5); assay: block of DAMGO-driven TRPC4 calcium entry – cell-based, HEK293 TRPC4/mu-opioid, Fluo-4 calcium, dose response (AID 434942;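 active means primary screen inhibitor hit that blocks the TRPC4 channel at some tested dose, yielding a dose curve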)
[10] = target: Short transient receptor potential channel 6 (Mus musculus) (UniProt Q61143); assay: TRPC6 blockade by TRPC4 inhibitor hits – cell-based, HEK293, membrane potential dye, duplicate, selectivity assay for TRPC4 inhibitor project, confirmation (AID 434948;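 active means active in primary screen and both duplicates, each dropping signal beyond three positive-control SD with fluorescence still positive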); conditions: HEK293 TRPC6, membrane potential dye fluorescence, at 10 µM, stimulated with maximal-effect acetylcholine; stronger effect = higher value
[11] = target: Short transient receptor potential channel 6 (Mus musculus) (UniProt Q61143); assay: TRPC6 opening by TRPC4 activator hits – cell-based, HEK293, membrane potential dye, duplicate, selectivity assay for TRPC4 activator project, confirmation (AID 434950;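 active means membrane potential signal rise above negative control mean plus 3 SD in both duplicates, also active in the earlier TRPC4 screen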); conditions: HEK293 TRPC6, membrane potential fluorescence, at 10 µM; activation: stronger effect = higher value; outcome: activation
[12] = target: Short transient receptor potential channel 6 (Mus musculus) (UniProt Q61143); assay: positive modulators of mouse TRPC6 channel – HEK293 cells, membrane potential dye, duplicate, selectivity assay for TRPC4 potentiator project, confirmation (AID 434952;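 active means compound raising the membrane signal above positive-control mean plus 3 SD in both repeats, and a primary screen hit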); conditions: HEK293 TRPC6, membrane potential dye fluorescence, at 10 µM, maximal acetylcholine added after compound; stronger effect = higher value
[13] = target: Short transient receptor potential channel 4 (Mus musculus) (UniProt Q9QUQ5); assay: calcium flux activators in TRPC4/5HT1a cells, counter-screen for TRPC4 activator project, cell-based, second counter screen, HEK293 TRPC4/5HT1a, Fluo-4 (AID 434977;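 active means calcium signal rise above buffer-control mean plus 5 SD in both duplicates, and also a hit in the primary screen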); conditions: Fluo-4 calcium flux, at 10 µM; stronger effect = higher value
[14] = serotonin-gated TRPC4 signal block – cell-based, second counter screen, HEK293 TRPC4/5HT1a, Fluo-4, counter-screen for TRPC4 inhibitor project, confirmation (AID 434978;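 active means primary screen active whose calcium signal fell more than 3 SD beyond the full-serotonin control mean in both duplicate plates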;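 further: serotonin given first at submaximal then at maximal dose after compound preincubation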); conditions: Fluo-4 calcium flux, at 10 µM, serotonin added to trigger calcium flux; stronger effect = higher value
[15] = system: TRPC4 (mouse), co-expressed with 5HT1a in HEK293; assay: enhancement of serotonin-evoked TRPC4 response – cell-based, second counter screen, HEK293 TRPC4/5HT1a, Fluo-4, counter-screen for TRPC4 potentiator project, confirmation (AID 434979;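 active means signal rise over 3 SD above mean of control wells given weak agonist, in both repeats and first screen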); conditions: Fluo-4 calcium flux, at 10 µM, serotonin added at its EC20 dose; stronger effect = higher value
[16] = nonspecific calcium rise without TRPC4 – cell-based, HEK293 mu-opioid receptor line, counter-screen for TRPC4 activator project, confirmation (AID 449723;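 active means hit in primary screen, with calcium signal over 5 SD above buffer well mean in both duplicates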;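 further: counter screen cells carry the mu-opioid receptor alone and lack TRPC4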); conditions: HEK293 mu-opioid cells, Fluo-4 calcium fluorescence, at 10 µM; stronger effect = higher value
[17] = nonspecific potentiation of DAMGO calcium response – cell-based, HEK293 mu-opioid receptor line, counter-screen for TRPC4 allosteric potentiator project, confirmation (AID 449724;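 active means calcium signal rise more than 3 SD above the low-dose agonist control mean, in both duplicate plates and the primary screen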); conditions: HEK293 mu-opioid receptor cells, Fluo-4 calcium flux, at 10 µM, compound added before EC20 DAMGO stimulus; stronger effect = higher value

Short transient receptor potential channel 4 (Mus musculus), sequence (Q9QUQ5 whole entry, looked up): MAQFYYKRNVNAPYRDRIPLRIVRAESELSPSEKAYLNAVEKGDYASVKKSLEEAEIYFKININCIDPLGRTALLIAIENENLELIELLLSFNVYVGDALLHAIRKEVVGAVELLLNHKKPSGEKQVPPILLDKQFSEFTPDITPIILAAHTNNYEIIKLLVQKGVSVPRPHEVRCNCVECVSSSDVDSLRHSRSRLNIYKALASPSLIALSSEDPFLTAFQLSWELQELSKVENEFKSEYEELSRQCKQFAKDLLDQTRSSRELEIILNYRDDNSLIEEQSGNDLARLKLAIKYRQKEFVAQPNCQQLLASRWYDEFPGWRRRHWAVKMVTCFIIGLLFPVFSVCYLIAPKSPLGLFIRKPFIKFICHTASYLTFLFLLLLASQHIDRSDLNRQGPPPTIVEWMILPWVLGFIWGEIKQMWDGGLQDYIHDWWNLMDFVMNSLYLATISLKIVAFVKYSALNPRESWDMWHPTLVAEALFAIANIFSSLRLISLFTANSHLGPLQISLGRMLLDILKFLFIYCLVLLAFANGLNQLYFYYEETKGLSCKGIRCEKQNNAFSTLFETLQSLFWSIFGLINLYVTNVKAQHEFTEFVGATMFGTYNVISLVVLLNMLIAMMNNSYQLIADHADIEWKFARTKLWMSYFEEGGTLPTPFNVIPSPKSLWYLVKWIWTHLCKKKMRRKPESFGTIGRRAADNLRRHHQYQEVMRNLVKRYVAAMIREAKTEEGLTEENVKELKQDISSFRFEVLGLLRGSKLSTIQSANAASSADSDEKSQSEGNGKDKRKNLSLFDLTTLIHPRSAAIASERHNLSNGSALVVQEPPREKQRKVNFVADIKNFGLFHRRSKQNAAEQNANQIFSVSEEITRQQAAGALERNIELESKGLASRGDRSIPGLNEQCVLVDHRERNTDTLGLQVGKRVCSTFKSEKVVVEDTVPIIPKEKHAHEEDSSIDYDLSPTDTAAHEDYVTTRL
Short transient receptor potential channel 6 (Mus musculus), sequence (Q61143 whole entry, looked up): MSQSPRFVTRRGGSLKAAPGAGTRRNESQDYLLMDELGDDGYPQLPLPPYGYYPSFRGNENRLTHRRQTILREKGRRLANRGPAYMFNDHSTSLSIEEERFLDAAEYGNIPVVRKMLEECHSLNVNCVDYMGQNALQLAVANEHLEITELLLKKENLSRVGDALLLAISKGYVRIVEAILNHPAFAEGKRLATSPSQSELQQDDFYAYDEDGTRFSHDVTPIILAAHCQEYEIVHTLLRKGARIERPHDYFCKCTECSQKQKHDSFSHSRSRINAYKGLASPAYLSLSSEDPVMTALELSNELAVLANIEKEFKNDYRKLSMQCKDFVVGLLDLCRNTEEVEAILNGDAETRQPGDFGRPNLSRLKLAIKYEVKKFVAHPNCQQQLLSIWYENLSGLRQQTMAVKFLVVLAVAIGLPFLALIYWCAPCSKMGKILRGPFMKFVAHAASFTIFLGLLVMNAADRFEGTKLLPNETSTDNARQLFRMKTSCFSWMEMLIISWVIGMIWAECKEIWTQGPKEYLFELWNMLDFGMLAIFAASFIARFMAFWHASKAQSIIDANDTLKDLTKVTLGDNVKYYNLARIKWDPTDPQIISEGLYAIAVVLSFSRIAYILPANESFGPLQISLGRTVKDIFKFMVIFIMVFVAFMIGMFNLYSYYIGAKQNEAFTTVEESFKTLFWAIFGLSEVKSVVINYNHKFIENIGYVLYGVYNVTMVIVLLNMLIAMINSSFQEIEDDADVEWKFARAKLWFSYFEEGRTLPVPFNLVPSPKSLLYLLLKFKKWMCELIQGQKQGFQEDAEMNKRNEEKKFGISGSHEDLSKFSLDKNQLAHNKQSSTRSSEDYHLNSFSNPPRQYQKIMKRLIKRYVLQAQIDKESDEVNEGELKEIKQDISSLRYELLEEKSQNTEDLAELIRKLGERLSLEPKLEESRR

Cn1c(=O)cc(OCCCC(=O)NCCCN2CCN(Cc3ccccc3)CC2)c2ccccc21
active: potentiation [3] 19% | potentiation [4] 19% | potentiation [15] 21%
inactive: outcome [1] | outcome [2] | outcome [5] | outcome [6] | outcome [7] | outcome [8] | outcome [9] | outcome [10] | outcome [11] | outcome [12] | outcome [13] | outcome [14] | outcome [16] | outcome [17]

CC(=O)c1nn(-c2cccc(Br)c2)cc1C(=O)c1cccc2ccccc12
inactive: outcome [1] | outcome [2] | outcome [3] | outcome [4] | outcome [5] | outcome [6] | outcome [7] | outcome [8] | outcome [9] | outcome [10] | outcome [11] | outcome [12] | outcome [13] | outcome [14] | outcome [15] | outcome [16] | outcome [17]

Cc1ccc(-c2cc(C(=O)NCCCN3CCCC3)c3ccccc3n2)cc1C
inactive: outcome [1] | outcome [2] | outcome [3] | outcome [4] | outcome [5] | outcome [6] | outcome [7] | outcome [8] | outcome [9] | outcome [10] | outcome [11] | outcome [12] | outcome [13] | outcome [14] | outcome [16] | outcome [17]
active: potentiation [15] 17.7%

CCN(CCNC(=O)C1CCCN(c2ncnc3c2nc2n3CCCCC2)C1)Cc1ccccc1 (stereo not given)
active: potentiation [3] 18% | potentiation [4] 10%
inactive: outcome [1] | outcome [2] | outcome [5] | outcome [6] | outcome [7] | outcome [8] | outcome [9] | outcome [10] | outcome [11] | outcome [12] | outcome [13] | outcome [14] | outcome [15] | outcome [16] | outcome [17]

CSc1ccc2nnc(-c3cccc(F)c3)n2n1
active: potentiation [4] 43% | potentiation [15] 26.8%
inactive: outcome [1] | outcome [2] | outcome [3] | outcome [5] | outcome [6] | outcome [7] | outcome [8] | outcome [9] | outcome [10] | outcome [11] | outcome [12] | outcome [13] | outcome [14] | outcome [16] | outcome [17]

Cc1ccc(Cn2c(=N)c(C(=O)NC3CCCCC3)cc3c(=O)n4ccccc4nc32)cc1
active: potentiation [4] 26%
inactive: outcome [1] | outcome [2] | outcome [3] | outcome [5] | outcome [6] | outcome [7] | outcome [8] | outcome [9] | outcome [10] | outcome [11] | outcome [12] | outcome [13] | outcome [14] | outcome [15] | outcome [16] | outcome [17]

COc1ccc(-c2cc(C3CCN(c4cc(Cl)nc(N)n4)CC3)[nH]n2)cc1
inactive: outcome [1] | outcome [2] | outcome [3] | outcome [5] | outcome [6] | outcome [7] | outcome [8] | outcome [9] | outcome [10] | outcome [11] | outcome [12] | outcome [13] | outcome [14] | outcome [16] | outcome [17]
active: potentiation [4] 20% | potentiation [15] 80.5%

O=[N+]([O-])c1ccc2c(c1)C=C1CCCCC1(N1CCCC1)O2 (stereo not given)
inactive: outcome [1] | outcome [2] | outcome [3] | outcome [4] | outcome [5] | outcome [6] | outcome [7] | outcome [8] | outcome [9] | outcome [10] | outcome [11] | outcome [12] | outcome [13] | outcome [14] | outcome [15] | outcome [16] | outcome [17]

C=C(C)COc1ccc(-c2nc(N)ncc2-c2ccccc2OC)c(O)c1
inactive: outcome [1] | outcome [2] | outcome [3] | outcome [4] | outcome [5] | outcome [6] | outcome [7] | outcome [8] | outcome [9] | outcome [10] | outcome [11] | outcome [12] | outcome [13] | outcome [14] | outcome [16] | outcome [17]
active: potentiation [15] 8.86%

CCOc1ccccc1NC(=O)CN(c1ccc(OC)cc1)S(=O)(=O)c1c(C)[nH]c(=O)[nH]c1=O
inactive: outcome [1] | outcome [2] | outcome [3] | outcome [4] | outcome [5] | outcome [6] | outcome [7] | outcome [8] | outcome [9] | outcome [10] | outcome [11] | outcome [12] | outcome [13] | outcome [14] | outcome [16] | outcome [17]
active: potentiation [15] 16.4%

CCN1CCCC(OC(=O)c2cc(-c3ccccc3Cl)nc3ccccc23)C1 (stereo not given)
inactive: outcome [1] | outcome [2] | outcome [3] | outcome [4] | outcome [5] | outcome [6] | outcome [7] | outcome [8] | outcome [9] | outcome [10] | outcome [11] | outcome [12] | outcome [13] | outcome [14] | outcome [16] | outcome [17]
active: potentiation [15] 9.46%

COc1cc(=O)n2c(-c3ccccc3)csc2n1
inactive: outcome [1] | outcome [2] | outcome [3] | outcome [4] | outcome [6] | outcome [7] | outcome [8] | outcome [9] | outcome [10] | outcome [11] | outcome [12] | outcome [13] | outcome [14] | outcome [15] | outcome [16] | outcome [17]
active: inhibition [5] 39%

Cc1c(N2C(=O)/C(=C\C3CC=CCC3)SC2=S)c(=O)n(-c2ccccc2)n1C (stereo not given)
inactive: outcome [1] | outcome [2] | outcome [3] | outcome [4] | outcome [5] | outcome [6] | outcome [7] | outcome [8] | outcome [9] | outcome [10] | outcome [11] | outcome [12] | outcome [13] | outcome [14] | outcome [15] | outcome [16] | outcome [17]

O=C(Cc1cn(Cc2cccc(Cl)c2)c2ccccc12)N1CCCC1
active: potentiation [4] 10% | potentiation [15] 29.2%
inactive: outcome [1] | outcome [2] | outcome [3] | outcome [5] | outcome [6] | outcome [7] | outcome [8] | outcome [9] | outcome [10] | outcome [11] | outcome [12] | outcome [13] | outcome [14] | outcome [16] | outcome [17]

COC1=C(C)C(O)=C(C(=O)/C=C/c2ccccc2)C(=O)C1(C)C
inactive: outcome [1] | outcome [2] | outcome [3] | outcome [4] | outcome [5] | outcome [6] | outcome [7] | outcome [8] | outcome [9] | outcome [10] | outcome [11] | outcome [12] | outcome [13] | outcome [14] | outcome [15] | outcome [16] | outcome [17]
